Test results published in PubChem BioAssay AID488969 (Vanderbilt High Throughput Screening Facility, 2010).
Over roughly 110,000 compounds, “z-score” has its median near -0.1; the highest 2% begin near 2. The list comes from a sample in which the highest values are over-represented; it also holds similar structures and randomly drawn compounds. Calls of active or inactive are those of the source.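 The calls were made as follows: active = z-score in the third read window above 3 or below -3; inactive = the rest.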

Target: Metabotropic glutamate receptor 8 (Rattus norvegicus) (UniProt P70579)
Assay: rat mGluR8 modulators via GIRK flux, primary screen, cell-based, thallium flux, HTS (AID 488969)
Conditions: HEK293 rat mGluR8, GIRK (G protein-gated inwardly rectifying potassium channel) thallium flux, FluoZin2; at 10 µM; stronger effect = higher value; submaximal glutamate (EC20) added with thallium

Chain of Metabotropic glutamate receptor 8 (Rattus norvegicus) (P70579 whole entry, looked up): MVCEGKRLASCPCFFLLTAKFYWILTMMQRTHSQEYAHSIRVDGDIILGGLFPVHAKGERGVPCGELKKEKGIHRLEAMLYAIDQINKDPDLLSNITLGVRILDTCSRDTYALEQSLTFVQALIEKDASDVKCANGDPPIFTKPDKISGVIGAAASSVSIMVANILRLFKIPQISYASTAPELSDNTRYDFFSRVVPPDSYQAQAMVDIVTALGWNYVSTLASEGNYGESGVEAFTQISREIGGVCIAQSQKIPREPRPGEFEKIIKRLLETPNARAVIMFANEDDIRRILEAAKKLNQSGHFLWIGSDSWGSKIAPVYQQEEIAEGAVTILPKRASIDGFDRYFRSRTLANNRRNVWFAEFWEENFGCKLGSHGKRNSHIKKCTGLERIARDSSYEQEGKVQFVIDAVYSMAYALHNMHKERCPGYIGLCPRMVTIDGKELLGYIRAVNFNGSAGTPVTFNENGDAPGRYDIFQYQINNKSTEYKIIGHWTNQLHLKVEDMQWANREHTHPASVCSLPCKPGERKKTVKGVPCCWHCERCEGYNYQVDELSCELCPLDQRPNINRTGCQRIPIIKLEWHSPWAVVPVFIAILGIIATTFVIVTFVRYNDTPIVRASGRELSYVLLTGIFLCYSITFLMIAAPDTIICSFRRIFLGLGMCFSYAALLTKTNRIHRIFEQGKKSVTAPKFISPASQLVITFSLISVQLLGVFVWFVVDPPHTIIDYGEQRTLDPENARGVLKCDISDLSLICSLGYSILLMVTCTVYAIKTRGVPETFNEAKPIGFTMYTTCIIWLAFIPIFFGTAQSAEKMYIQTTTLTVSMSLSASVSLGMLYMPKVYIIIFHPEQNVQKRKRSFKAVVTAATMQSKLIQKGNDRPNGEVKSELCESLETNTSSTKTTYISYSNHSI

Row | Compound | z-score
1 | CCOC(=O)CSc1cccc2cccnc12 | 4.08 (active)
2 | Cc1ccc(S(=O)(=O)NCCc2ccncc2)cc1 | -0.472
3 | N#CCSc1nc2ccc(N3CCCCC3)cc2c(=O)n1Cc1ccccc1 | 0.65
4 | Cc1c(C(=O)Nc2ccc(-c3nnc4n3CCCCC4)cc2)oc2ccc(Br)cc12 | -0.49
5 | NC(=O)C1CCN(C(=O)COc2ccc3ccccc3c2)CC1 | 0.115
6 | O=C(CCN1C(=O)COc2ccccc21)N1CCN(c2ccccn2)CC1 | 0.258
7 | Cc1sc2nc(C3CCCCC3)nc(SCC(=O)N3CC(=O)Nc4ccccc43)c2c1C | -0.0509
8 | O=C(c1ccccc1)N1CCCc2ccccc21 | 3.33 (active)
9 | Cc1nnc(N2C(=O)C(O)=C(C(=O)c3ccco3)C2c2ccc(C(C)(C)C)cc2)s1 (configuration not stated) | -0.554
10 | C=CCNC(=O)COc1ccc(Br)cc1Cl | 0.0502
11 | CC(C)CCNC(=O)Cn1c(=O)oc2cc(S(=O)(=O)N3CCc4ccccc43)ccc21 | -0.186
12 | COc1ccc(COC(=O)NNC(=O)c2ccccc2Cl)cc1 | 0.289
13 | S=c1[nH]nc(-c2ccc3ccccc3n2)o1 | -0.153
14 | CCN(CC)C(=S)SCC(=O)Nc1nc(=O)c2ccccc2s1 | 5.2 (active)
15 | CC(=O)CCc1ccc2oc(C(=O)O)c(C)c2c1 | -0.497
16 | COc1ccccc1N1CCSC1C(N)=O (configuration not stated) | 0.0543
17 | CN(C)C(=S)Nn1c(-c2ccccc2)nc2ccccc2c1=O | -0.411
18 | CCCn1c(Nc2ccccc2)nc2ccccc21 | -0.0673
19 | Cc1ccc(-c2cc(-c3ccccc3[N+](=O)[O-])[nH]n2)c(O)c1 | -0.292
20 | COc1ccc(NC(=S)NCCc2ccc(Cl)cc2)c(OC)c1 | 0.319
21 | CCSc1nnc(-c2cc3c(s2)-c2ccccc2CC3)o1 | 0.000914
22 | Fc1cccc2sc(Nc3nc4ccccc4s3)nc12 | 2.21
23 | O=C(CSc1nc(-c2cccs2)cc(C(F)(F)F)n1)NCc1ccccc1 | -0.654
24 | COc1ccccc1CCNCc1ccc(OC)c(OCc2ccccc2)c1 | 0.696

Row | Compound | z-score
25 | COc1ccc2c(c1)c(N=O)c(O)n2C | -0.55
26 | CC(=O)N(C)c1nnc(-c2ccccn2)s1 | -0.0164
27 | CCOC(=O)c1cnc(SC)nc1N | -0.0813
28 | Fc1cc(F)c2nc(Nc3nc4c(F)cccc4s3)sc2c1 | 9.18 (active)
29 | COCCn1c(SCC(=O)Nc2ccc(N3CCOCC3)cc2)nc2ccccc21 | -0.228
30 | COc1ccc(OC)c(N(CC(=O)Nc2ccc3c(c2)OCO3)S(=O)(=O)c2ccccc2)c1 | -0.348
31 | COC(=O)C1=C(C)NC(C)=C(C(=O)OC)C1c1ccc(OC(=O)c2ccco2)cc1 | -0.519
32 | C=CCn1c(CCNC(=O)c2cccs2)nnc1SCC(=O)c1ccc(Cl)cc1 | -0.334
33 | CN1CCN(c2ncnc3c2cnn3-c2ccc(Cl)cc2)CC1 | 0.276
34 | O=C(COc1ccc(Cl)cc1)Nc1c(-c2cccs2)nc2ccccn12 | -0.182
35 | CON(C)c1nc(OCCNC(=O)COc2ccc(Cl)cc2C)nc(N(C)C)n1 | 0.98
36 | COc1ccc(-c2nnc(NC(=O)c3cc(Cl)ccc3Cl)o2)cc1 | 1.02
37 | Cc1cccc(C)c1-n1c(C)cc(/C=C2\NC(=O)NC2=O)c1C | -0.96
38 | O=C(/C=C/c1ccccc1)c1cc(Br)ccc(=O)c1O | 14 (active)
39 | O=C(c1ccc([N+](=O)[O-])cc1)N(Cc1ccc(Cl)cc1)N1C(=O)CCCC1=O | -0.682
40 | COc1ccc(S(=O)(=O)NC(C(C)C)C(C)C)cc1OC | 0.101
41 | CCC(=O)NC(=S)Nc1ccc(NC(=O)COc2ccccc2)cc1 | 0.0565
42 | COc1ccc(N(CC(=O)NCCC2=CCCCC2)S(C)(=O)=O)cc1OC | 0.274
43 | Cc1ccc2c(c1)C(=O)CCN2 | 0.498
44 | CCOC(=O)N1CCN(C(=O)CCCn2c(=S)[nH]c3ccccc3c2=O)CC1 | -0.357
45 | COc1cccc(NC(=O)CCCn2c(=S)[nH]c3ccccc3c2=O)c1 | 3.39 (active)
46 | CCOC(=O)c1cc2sccc2n1CC(=O)N1CCCC1 | -0.278
47 | COc1cccc(CSc2nc3ccccc3[nH]2)c1 | 2.68
48 | CNC(=S)NN(c1ccccc1)c1ccccc1 | -0.0349

Row | Compound | z-score
49 | CC1(C)CC(=O)C2=C(C1)OC(N)=C(C#N)C21C(=O)N(CN2CCOCC2)c2ccccc21 (configuration not stated) | -0.00502
50 | CCCCC(=O)Nc1ccccc1C(=O)N1CCOCC1 | 0.0261
51 | N#CC1(C#N)C2=C(CCCC2)NC(c2ccccc2)C1(C#N)C#N (configuration not stated) | -0.0942
52 | Cc1onc(-c2ccccc2)c1C(=O)Nc1ccc(N2CCOCC2)cc1 | -0.074
53 | Cc1scc(C(=O)N/N=C/c2ccco2)c1C | -0.0599
54 | COc1ccccc1-c1c(C#N)c(SCC(=O)N2CCCC2)nc(C)c1C(N)=O | 0.169
55 | COCC(=O)NC1CCN(C(=O)Nc2ccc(Br)cc2)CC1 | -0.036
56 | COc1cc(Nc2nc3ccccc3n3nnnc23)cc(OC)c1OC | -0.0435
57 | COc1cc(/C=N/O)c(Br)cc1OCC(=O)Nc1ccccc1C | -0.175
58 | C/C(Cl)=C\Cn1c(NCCCn2ccnc2)nc2c1c(=O)n(C)c(=O)n2C | -0.632
59 | Cc1cc(NC(=O)CSc2nnc(-c3cccnc3)n2N)no1 | -0.404
60 | CC1(Br)C2CCCC1C2S(=O)(=O)c1ccccc1 (configuration not stated) | -0.376
61 | CC12CCC(C(=O)N(CSC(=S)N/N=C\c3ccccc3)C1=O)C2(C)C (configuration not stated) | 16.4 (active)
62 | Nc1ccc(S(=O)(=O)N2CCCC2)cc1 | -0.115
63 | CCN(CC)S(=O)(=O)c1cc(NC(=O)Cn2cnc3ccccc3c2=O)ccc1C | 3.32 (active)
64 | CCOC(=O)NC(Nc1ccc(S(N)(=O)=O)cc1)(C(=O)OCC)C(F)(F)F (configuration not stated) | 0.00287
65 | O=C(C(Cc1ccccc1)N1C(=O)C2C3C=CC(C3)C2C1=O)N1CCCCC1 (configuration not stated) | -0.174
66 | Cc1cc(/C([O-])=C(/C(=S)Nc2ccc(F)cc2)[n+]2ccccc2)c(C)n1-c1ccc(F)cc1 | -0.454
67 | CCn1c(SCc2cccc(C)c2)nnc1-c1ccccc1 | -0.431
68 | O=C(NC(=S)Nc1ccccc1Cl)c1csnn1 | 11.5 (active)
69 | CN(Cc1ccccc1)C(=S)NC(=O)c1ccc(-c2ccccc2)cc1 | 4.13 (active)
70 | O=C(Nc1ccc(Cl)c(Cl)c1)Nc1cc(S(=O)(=O)N2CCOCC2)ccc1N1CCCC1 | 0.00467
71 | CCOC(CNC(=O)CCc1c(C)nc2nc(C)nn2c1C)OCC | -0.308
72 | Cc1nn(C)cc1NC(=O)CC12CC3CC(CC(C3)C1)C2 | -0.0159
